The nature of assay [1]: NCI Yeast Anticancer Drug Screen. Data for the rad50 strain (AID 155).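 Further: 0% = growth of vehicle-only cultures of the same strain.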 To be noted: S. cerevisiae rad50 strain growth inhibition, stronger effect = higher value. In outline: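 Relative growth inhibition (compound vs vehicle) was measured in yeast with a defined repair-gene alteration.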
Assay [2] can be described thus: NCI Yeast Anticancer Drug Screen. Data for the mec2-1 strain (AID 157). To be noted: S. cerevisiae mec2-1 strain, stronger effect = higher value. In a few lines: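 Using mec2-1 yeast: add compound, measure growth, express inhibition versus vehicle-treated cultures.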
Assay [3] can be described thus: NCI Yeast Anticancer Drug Screen. Data for the sgs1 mgt1 strain (AID 161).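 Further: 0% = growth of cultures given vehicle only.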 To be noted: S. cerevisiae sgs1 mgt1 strain, stronger effect = higher value. In outline:
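Compounds are added to genetically altered yeast, and growth is compared with cultures given vehicle alone to give percent inhibition.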

The nature of assay [4]: NCI Yeast Anticancer Drug Screen. Data for the cln2 rad14 strain (AID 165).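 Further: 0% = growth equal to vehicle treated cultures.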 To be noted: S. cerevisiae cln2 rad14 strain, stronger effect = higher value. In outline: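 Yeast strain cln2 rad14, bearing defects in cell cycle control and DNA repair, serves as the test system; values reflect growth inhibition compared with vehicle.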
The nature of assay [5]: NCI Yeast Anticancer Drug Screen. Data for the bub3 strain (AID 167). To be noted: S. cerevisiae bub3 mutant strain, stronger effect = higher value. In a few lines:
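Screening used yeast with an engineered genetic alteration affecting cell cycle control. Compound-exposed cultures were compared with vehicle cultures, and reduced growth was taken as inhibition.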

A short description of assay [6]: NCI Yeast Anticancer Drug Screen. Data for the mlh1 rad18 strain (AID 175). To be noted: S. cerevisiae mlh1 rad18 strain growth inhibition, stronger effect = higher value. In outline:
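Steps: expose repair-defective yeast to compound; measure growth; express inhibition against vehicle-treated controls.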

[7] abbreviates: at 5.0 µM (retest, dose inferred, filed as 0.5).
The mark [8] stands for this setting: at 50.0 µM (retest, dose inferred, filed as 5.0).

The panel holds about 79,000 compounds, 15% with a hit somewhere; the sample as a whole holds those more often. Unmarked numbers belong to inactive results. Calls of active or inactive are those of the source. No stated cut-off is given here; in the data, active means growth inhibition above about 70%; inactive means the rest.

As to `COc1ccc(N=NC(C(=O)c2ccccc2)C(=O)c2ccccc2)cc1`, the growth inhibition in assay [1] (setting [7]) was 29%; in assay [1] (setting [8]), 96% (active); in assay [1] (at 50.0 µM), 92.3% (active); in assay [2] (setting [7]) it was -1%; in assay [2] (setting [8]), 94% (active); in assay [2] (at 50.0 µM), 93.2% (active). Besides, the growth inhibition in assay [3] (setting [7]) was 20%; in assay [3] (setting [8]), 94% (active); in assay [3] (at 50.0 µM), 92.4% (active); in assay [4] (setting [7]), 6%; in assay [4] (setting [8]) it was 95% (active); in assay [4] (at 50.0 µM) it was 88.7% (active). For the same compound, the growth inhibition in assay [5] (setting [7]) was -3%; in assay [5] (setting [8]), 97% (active); in assay [5] (at 50.0 µM), 91.2% (active); in assay [6] (setting [7]), -18%; in assay [6] (setting [8]), 97% (active); in assay [6] (at 50.0 µM) it was 91.2% (active).
Consider `CCC(c1ccc(O)cc1)C(O)(CC)c1ccc(O)cc1` (configuration not stated), for which the growth inhibition is -6% in assay [1] (setting [7]); -9% in assay [1] (setting [8]); 46.4% in assay [1] (at 50.0 µM); -10% in assay [2] (setting [7]); -4% in assay [2] (setting [8]); 28.9% in assay [2] (at 50.0 µM). For the same compound, the growth inhibition in assay [3] (setting [7]) is -3%; in assay [3] (setting [8]), 35%; in assay [3] (at 50.0 µM) it was 65.1%; in assay [4] (setting [7]) it was -24%; in assay [4] (setting [8]), -1%; in assay [4] (at 50.0 µM), 26.1%. Also, the growth inhibition in assay [5] (setting [7]) was -11%; in assay [5] (setting [8]) it was -11%; in assay [5] (at 50.0 µM), 58.6%; in assay [6] (setting [7]), -26%; in assay [6] (setting [8]) it was -8%; in assay [6] (at 50.0 µM), 14.3%.
With `CC(Nc1ccc(Cl)c(Cl)c1)c1ccncc1` (configuration not stated), the growth inhibition in assay [1] (setting [7]) was 1%; in assay [1] (setting [8]), 98% (active); in assay [1] (at 50.0 µM) it was 85.8% (active); in assay [2] (setting [7]), -36%; in assay [2] (setting [8]), 95% (active); in assay [2] (at 50.0 µM), 85.8% (active). Also, the growth inhibition in assay [3] (setting [7]) was -26%; in assay [3] (setting [8]), 98% (active); in assay [3] (at 50.0 µM) it was 79.8% (active); in assay [4] (setting [7]) it was 32%; in assay [4] (setting [8]), 98% (active); in assay [4] (at 50.0 µM) it was 83.9% (active). The growth inhibition in assay [5] (setting [7]) is -47%; in assay [5] (setting [8]), 99% (active); in assay [5] (at 50.0 µM), 86% (active); in assay [6] (setting [7]), -1%; in assay [6] (setting [8]), 98% (active); in assay [6] (at 50.0 µM), 82.6% (active).
For the compound `Cc1ncc(Br)c(C(=O)O)n1`, the growth inhibition in assay [1] (setting [7]) is 0%; in assay [1] (setting [8]) it was -7%; in assay [1] (at 50.0 µM), 6.65%; in assay [2] (setting [7]), 1%; in assay [2] (setting [8]), 3%; in assay [2] (at 50.0 µM) it was 19.3%. Moreover, the growth inhibition was 5% in assay [3] (setting [7]); -3% in assay [3] (setting [8]); 3.1% in assay [3] (at 50.0 µM); -5% in assay [4] (setting [7]); 1% in assay [4] (setting [8]); 34.2% in assay [4] (at 50.0 µM). Further, the growth inhibition in assay [5] (setting [7]) was -4%; in assay [5] (setting [8]), -6%; in assay [5] (at 50.0 µM), 0.75%; in assay [6] (setting [7]) it was -1%; in assay [6] (setting [8]), -8%; in assay [6] (at 50.0 µM) it was 52.9%.
In the case of `CC1CCCC(C)C1=O` (configuration not stated), the growth inhibition is 4% in assay [1] (setting [7]); 3% in assay [1] (setting [8]); 8.7% in assay [1] (at 50.0 µM); -4% in assay [2] (setting [7]); 0% in assay [2] (setting [8]); -12.2% in assay [2] (at 50.0 µM). Further, the growth inhibition is -7% in assay [3] (setting [7]); 3% in assay [3] (setting [8]); -13.4% in assay [3] (at 50.0 µM); 3% in assay [4] (setting [7]); 7% in assay [4] (setting [8]); 13.8% in assay [4] (at 50.0 µM). The growth inhibition is 5% in assay [5] (setting [7]); 10% in assay [5] (setting [8]); 3% in assay [5] (at 50.0 µM); 2% in assay [6] (setting [7]); 3% in assay [6] (setting [8]); -4.35% in assay [6] (at 50.0 µM).
With `C#CCn1cnc2c(N)ncnc21`, the growth inhibition in assay [1] (setting [7]) is -1%; in assay [1] (setting [8]), -11%; in assay [1] (at 50.0 µM), 6.75%; in assay [2] (setting [7]), 3%; in assay [2] (setting [8]), -8%; in assay [2] (at 50.0 µM), 15.8%. In addition, the growth inhibition in assay [3] (setting [7]) is 5%; in assay [3] (setting [8]) it was -13%; in assay [3] (at 50.0 µM) it was 28.4%; in assay [4] (setting [7]), 3%; in assay [4] (setting [8]), -6%; in assay [4] (at 50.0 µM) it was 84.2% (active). In addition, the growth inhibition in assay [5] (setting [7]) was -4%; in assay [5] (setting [8]), -16%; in assay [5] (at 50.0 µM), -6.65%; in assay [6] (setting [7]), 2%; in assay [6] (setting [8]), -14%; in assay [6] (at 50.0 µM), 7.3%.
`CN(C)CC1CCC/C(=C\c2ccc(Cl)c(Cl)c2)C1=O` (configuration not stated): the growth inhibition in assay [1] (setting [7]) was 19%; in assay [1] (setting [8]) it was 98% (active); in assay [1] (at 50.0 µM), 69.3%; in assay [2] (setting [7]), 9%; in assay [2] (setting [8]) it was 98% (active); in assay [2] (at 50.0 µM), 81.8% (active). The growth inhibition in assay [3] (setting [7]) was -1%; in assay [3] (setting [8]), 97% (active); in assay [3] (at 50.0 µM), 86.5% (active); in assay [4] (setting [7]), 7%; in assay [4] (setting [8]), 97% (active); in assay [4] (at 50.0 µM), 86.5% (active). In addition, the growth inhibition in assay [5] (setting [7]) was -22%; in assay [5] (setting [8]), 98% (active); in assay [5] (at 50.0 µM), 86% (active); in assay [6] (setting [7]), 6%; in assay [6] (setting [8]) it was 97% (active); in assay [6] (at 50.0 µM), 89.3% (active).
Turning to `COC(=O)Cn1/c(=N\N=C(/C)c2ccc(C)cc2)sc2ccccc21`, the growth inhibition in assay [1] (setting [7]) is -13%; in assay [1] (setting [8]), 7%; in assay [1] (at 50.0 µM), 35%; in assay [2] (setting [7]), -2%; in assay [2] (setting [8]) it was -2%; in assay [2] (at 50.0 µM) it was 26.7%. Further, the growth inhibition in assay [3] (setting [7]) was -10%; in assay [3] (setting [8]), 28%; in assay [3] (at 50.0 µM) it was 40.4%; in assay [4] (setting [7]), -10%; in assay [4] (setting [8]) it was 16%; in assay [4] (at 50.0 µM) it was 15.3%. Moreover, the growth inhibition in assay [5] (setting [7]) is -11%; in assay [5] (setting [8]), 11%; in assay [5] (at 50.0 µM), 35.9%; in assay [6] (setting [7]), -20%; in assay [6] (setting [8]), 36%; in assay [6] (at 50.0 µM) it was 40.6%.
With `CN(Cc1ccccc1)CC(O)c1cc(-c2ccc(Cl)cc2)nc2ccccc12` (configuration not stated), the growth inhibition in assay [1] (setting [7]) was -1%; in assay [1] (setting [8]), 99% (active); in assay [1] (at 50.0 µM), 98.8% (active); in assay [2] (setting [7]) it was 2%; in assay [2] (setting [8]), 100% (active); in assay [2] (at 50.0 µM) it was 98.5% (active). The growth inhibition is 24% in assay [3] (setting [7]); 100% (active) in assay [3] (setting [8]); 99.2% (active) in assay [3] (at 50.0 µM); 1% in assay [4] (setting [7]); 99% (active) in assay [4] (setting [8]); 98.4% (active) in assay [4] (at 50.0 µM). For the same compound, the growth inhibition in assay [5] (setting [7]) is 7%; in assay [5] (setting [8]), 99% (active); in assay [5] (at 50.0 µM), 98% (active); in assay [6] (setting [7]), 10%; in assay [6] (setting [8]) it was 99% (active); in assay [6] (at 50.0 µM), 98.3% (active).

The values are drawn from PubChem BioAssay (NCI).
